Data from PubChem BioAssay (NCATS).
The list shows a part of the results. Inconclusive results are not listed. The source made the active and inactive calls. Calls follow the shape of the dose curve; as a rule, active = well fitted inhibition curve with a large enough effect; inconclusive = small, poorly fitted or top-dose-only effect, or another doubt; inactive = no such curve, though single readings can be large or run the other way.

Target: DNA polymerase iota (Homo sapiens) (UniProt Q9UNA4)
Sequence (Q9UNA4 whole entry, looked up): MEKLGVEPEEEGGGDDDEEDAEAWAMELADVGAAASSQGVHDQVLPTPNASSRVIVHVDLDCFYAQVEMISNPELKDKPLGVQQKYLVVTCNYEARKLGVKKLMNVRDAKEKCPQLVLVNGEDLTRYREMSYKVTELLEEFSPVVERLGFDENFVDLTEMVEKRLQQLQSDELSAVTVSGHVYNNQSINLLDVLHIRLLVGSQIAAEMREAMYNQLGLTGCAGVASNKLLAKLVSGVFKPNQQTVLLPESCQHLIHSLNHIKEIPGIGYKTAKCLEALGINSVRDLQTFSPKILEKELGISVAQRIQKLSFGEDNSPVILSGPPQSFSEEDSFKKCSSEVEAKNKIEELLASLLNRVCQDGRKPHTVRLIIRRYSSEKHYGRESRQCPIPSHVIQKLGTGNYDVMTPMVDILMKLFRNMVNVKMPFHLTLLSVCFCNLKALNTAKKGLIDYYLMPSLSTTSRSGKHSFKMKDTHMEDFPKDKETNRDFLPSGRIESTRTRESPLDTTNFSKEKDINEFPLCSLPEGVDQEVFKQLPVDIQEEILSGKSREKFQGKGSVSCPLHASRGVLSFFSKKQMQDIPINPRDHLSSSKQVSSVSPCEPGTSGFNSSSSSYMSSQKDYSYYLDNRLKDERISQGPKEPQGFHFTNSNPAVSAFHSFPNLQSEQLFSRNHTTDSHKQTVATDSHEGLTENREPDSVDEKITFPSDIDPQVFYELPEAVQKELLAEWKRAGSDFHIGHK
Experiment: qHTS for Inhibitors of Polymerase Iota: Confirmatory Assay for Cherry-picked Compounds (AID 720496)
Conditions: Pol iota primer extension, TAMRA/BHQ fluorescence
In short: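 Kinetic fluorescence, 0 → 10 min, ex 525/em 598 nm. Pol iota 10 nM, 15 min RT preincubation with compound, then 50 nM (final) TAMRA/BHQ-2 primer-template substrate.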
Potency is read from the fitted curve at half-maximal effect.

Potency, active:
ON=C1/C(=N\O)CC2(C/C1=N/O)OCCO2 59.7 µM
O=C1COc2c1ccc(O)c2O 33.6 µM
COc1ccc2[nH]c3c(C)c4cc[n+](C)cc4c(C)c3c2c1 2.99 µM
O=C(N/N=C/c1ccco1)c1ccc(C(=O)N/N=C/c2ccco2)o1 42.3 µM
O=C(O)C(c1ccccc1)N1C(=O)/C(=C\c2ccc(-c3cccc(Cl)c3)o2)SC1=S (stereo unspecified) 67 µM
Cc1cc(/C=C2\SC(=O)N(C)C2=O)c(C)n1-c1cccc(C(=O)O)c1 47.4 µM
CCOC(=O)C1=C(c2ccc(OC)cc2)C(=O)c2ccccc2C1=O 75.2 µM
O=C(c1cc2c(s1)CCC2)N1CCN(c2ccccc2)CC1 37.7 µM
Cc1cc(/C=N/Nc2ccc([N+](=O)[O-])cn2)c(C)n1-c1cccc(C(=O)O)c1 67 µM
CCc1ccc2nc3sc(C(=O)Nc4nnc(CC)s4)c(N)c3cc2c1 47.4 µM
CCN(c1ccc(Cl)cc1)S(=O)(=O)c1nnc(NC(=O)c2ccco2)s1 75.2 µM
O=C(COC(=O)CCC(=O)c1cccs1)NCc1ccco1 23.8 µM
CN(C)CCNC(=O)c1ccc(Cl)c2cc3ccccc3nc12 67 µM
CCOc1cccc2c1N[C@@H](c1ccc(C(=O)O)cc1)[C@H]1CC=C[C@@H]21 33.6 µM
CN1CCN(CCCNC(=O)c2ccc(/C=C3\Oc4ccccc4N(Cc4ccc(Cl)cc4)C3=O)cc2)CC1 42.3 µM
CC(/C=N/NC(=O)c1cc(-c2ccc3ccccc3c2)n[nH]1)=C\c1ccco1 75.2 µM
Cc1ccc(-c2nn(-c3ccccc3)cc2/C=C2\SC(=S)N(CCCCCC(=O)O)C2=O)o1 29.9 µM

Target: DNA polymerase eta (Homo sapiens) (UniProt Q9Y253)
Sequence (Q9Y253 whole entry, looked up): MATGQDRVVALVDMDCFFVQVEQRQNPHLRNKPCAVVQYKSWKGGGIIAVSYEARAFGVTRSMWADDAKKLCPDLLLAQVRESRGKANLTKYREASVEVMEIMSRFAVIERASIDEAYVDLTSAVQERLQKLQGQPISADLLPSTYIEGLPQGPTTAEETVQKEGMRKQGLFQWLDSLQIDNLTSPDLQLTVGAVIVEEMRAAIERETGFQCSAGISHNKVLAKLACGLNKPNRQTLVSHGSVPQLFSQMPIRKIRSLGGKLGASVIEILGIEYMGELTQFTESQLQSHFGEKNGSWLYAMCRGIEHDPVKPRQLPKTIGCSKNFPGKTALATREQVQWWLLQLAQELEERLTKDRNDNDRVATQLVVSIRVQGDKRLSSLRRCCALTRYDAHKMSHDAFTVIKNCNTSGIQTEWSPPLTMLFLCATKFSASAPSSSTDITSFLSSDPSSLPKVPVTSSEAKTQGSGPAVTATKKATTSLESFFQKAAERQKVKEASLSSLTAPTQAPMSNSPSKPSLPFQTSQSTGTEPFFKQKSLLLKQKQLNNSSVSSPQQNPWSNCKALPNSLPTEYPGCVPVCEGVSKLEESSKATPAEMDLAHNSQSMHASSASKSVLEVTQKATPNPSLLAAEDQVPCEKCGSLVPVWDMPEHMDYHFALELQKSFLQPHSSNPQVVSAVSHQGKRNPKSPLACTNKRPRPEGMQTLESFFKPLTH
Experiment: qHTS for Inhibitors of Polymerase Eta: Confirmatory Assay for Cherry-picked Compounds (AID 720502)
Conditions: Pol eta primer extension, TAMRA/BHQ fluorescence, 10 min
In short: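 Strand-displacement fluorescence (525 nm excitation, 598 nm emission) was read kinetically at 0 and 10 min after adding 50 nM final TAMRA-reporter/BHQ-2-template substrate. Beforehand, 10 nM Pol eta had been exposed to compound for 15 min at room temperature.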

Potency, active:
ON=C1/C(=N\O)CC2(C/C1=N/O)OCCO2 30.1 µM
O=C1COc2c1ccc(O)c2O 9.53 µM
COc1ccc2[nH]c3c(C)c4cc[n+](C)cc4c(C)c3c2c1 9.53 µM
CC1CCN(c2ccc(S(=O)(=O)Nc3cc(C(=O)O)cc(C(=O)O)c3)cc2[N+](=O)[O-])CC1 60.1 µM
O=C(N/N=C/c1ccco1)c1ccc(C(=O)N/N=C/c2ccco2)o1 53.6 µM
O=C(O)C(c1ccccc1)N1C(=O)/C(=C\c2ccc(-c3cccc(Cl)c3)o2)SC1=S (stereo unspecified) 75.7 µM
Cc1cc(/C=C2\SC(=O)N(C)C2=O)c(C)n1-c1cccc(C(=O)O)c1 30.1 µM
NC(=O)CSc1nnc(NC(=O)c2ccc(Br)o2)s1 26.9 µM
C=C(C)C(=O)O[C@H]1C/C(C)=C\C(=O)/C=C(\C)[C@H](O)[C@@H]2OC(=O)C(=C)[C@@H]21 75.7 µM
Cc1nnc(SCC(=O)Nc2ccc(S(=O)(=O)Nc3ccc(Cl)nn3)cc2)s1 53.6 µM
Cc1ccc(NC(=O)c2cc(-c3ccc(C)o3)nc3ccccc23)nc1 75.7 µM
Cc1cc(/C=N/Nc2ccc([N+](=O)[O-])cn2)c(C)n1-c1cccc(C(=O)O)c1 26.9 µM
CCc1ccc2nc3sc(C(=O)Nc4nnc(CC)s4)c(N)c3cc2c1 60.1 µM
CCCN1CCN(C(=O)Cn2ncc3ccccc32)CC1 75.7 µM
O=C(Nc1ccc(S(=O)(=O)Nc2nccs2)cc1)c1cc(-c2ccncc2)nc2ccccc12 67.5 µM
O=C(COC(=O)CCC(=O)c1cccs1)NCc1ccco1 75.7 µM
O=C1NN(c2ccccc2)C(=O)/C1=C/c1ccc(-c2cccc(C(=O)O)c2)o1 30.1 µM
CCc1nc2cccnc2n1-c1ccc(C(=O)O)cc1 10.7 µM
O=C(Cc1ccc(S(=O)(=O)N2CCCC2)s1)NC1CCCCCC1 60.1 µM
O=C1Nc2ccc([N+](=O)[O-])cc2C1=Nc1cccc(CO)c1 75.7 µM
Cc1ccc2cc(/C=N/Nc3ccc(C(=O)O)cc3)c(Cl)nc2c1 30.1 µM
CC1=NN(c2ccc(Cl)c(C(=O)O)c2)C(=O)/C1=C/c1ccc(-c2ccccc2[N+](=O)[O-])o1 75.7 µM
C#Cc1ccc([C@@H]2C=C(C(=O)O)O[C@H](OCCCCO)C2)cc1 84.9 µM
Cc1cc(C)cc(C(=O)NC2C(=O)N3C(C(=O)O)=C(CSc4nnc(C)s4)CSC23)c1 (stereo unspecified) 26.9 µM
